Source: PubChem BioAssay (The Scripps Research Institute Molecular Screening Center)
This is a sample that favours compounds with a hit; in the whole collection about 0.9% have one here.
PPARg SRC-3 ag – promotes SRC-3 coactivator recruitment by human PPARgamma | biochemical PPARgamma/SRC-3 coactivator recruitment assay | activation, % at 8 µM | actives 0.26% (n = 200,000) | P37231; in the data active = activation above about 23%;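 also: 0% = DMSO and 100% = reference agonist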
Target sequence (P37231 whole entry, looked up): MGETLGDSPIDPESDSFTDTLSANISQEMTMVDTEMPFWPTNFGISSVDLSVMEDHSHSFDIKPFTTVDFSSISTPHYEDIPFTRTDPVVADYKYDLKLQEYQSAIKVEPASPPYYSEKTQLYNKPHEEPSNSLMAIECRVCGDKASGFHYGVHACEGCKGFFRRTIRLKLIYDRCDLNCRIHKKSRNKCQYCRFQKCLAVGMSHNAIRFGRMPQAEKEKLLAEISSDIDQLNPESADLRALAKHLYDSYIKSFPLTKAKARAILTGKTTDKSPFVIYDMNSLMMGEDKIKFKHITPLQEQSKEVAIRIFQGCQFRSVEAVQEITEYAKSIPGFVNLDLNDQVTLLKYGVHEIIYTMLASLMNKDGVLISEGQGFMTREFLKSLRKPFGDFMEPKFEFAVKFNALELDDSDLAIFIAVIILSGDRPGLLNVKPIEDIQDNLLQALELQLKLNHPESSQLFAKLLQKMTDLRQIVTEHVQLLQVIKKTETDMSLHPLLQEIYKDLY
SRC2 TRFRET art – counter-screen for PPARgamma SRC-2 recruitment agonists: TR-FRET artefact | actives 0.4% (n = 200,000) | AID 1049 | stronger effect = higher value | TR-FRET ratio at 8 µM; in the data active = TR-FRET ratio above about 2000
SRC1 TRFRET art – counter-screen for PPARgamma SRC-1 recruitment agonists: TR-FRET artefact; TR-FRET ratio at 8 µM; actives 0.34% (n = 99,000); TR-FRET detection artefact counter-screen, emission ratio; stronger effect = higher value; in the data active = TR-FRET ratio above about 2300
PPARg SRC2 recr – PPARgamma-driven SRC-2 recruitment agonism; PPARgamma LBD-SRC-2 recruitment, biochemical; activation, % at 8 µM; actives 0.34% (n = 200,000);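 also: 0% = vehicle and 100% = reference agonist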
PPARg SRC1 recr – agonists of human PPARgamma SRC-1 coactivator recruitment. P37231. PPARgamma-SRC-1 coactivator recruitment biochemical assay. AID 631. actives 0.41% (n = 200,000). activation, % at 8 µM; in the data active = activation above about 19%;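 also: 0% = DMSO and 100% = reference agonist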
SRC3 TRFRET art – TR-FRET artefact, counter-screen to PPARgamma/SRC-3 agonist assay; actives 0.39% (n = 99,000); TR-FRET ratio at 8 µM; PPARgamma/SRC-3 format; stronger effect = higher value; AID 1048; in the data active = TR-FRET ratio above about 2000
PPARg SRC2 conf – human PPARgamma SRC-2 recruitment agonism, confirmation | shares compounds with PPARg SRC-3 ag | biochemical SRC-2 recruitment by PPARgamma | activation, % at 8 µM | actives 52% (n = 790) | AID 1297;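 also: 0% = vehicle alone and 100% = reference agonist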
PPARg SRC1 ag – confirmation of agonists of SRC-1 recruitment by human PPARgamma. shares compounds with PPARg SRC-3 ag. actives 43% (n = 790). activation, % at 8 µM. PPARgamma–SRC-1 coactivator recruitment biochemical assay; in the data active = activation above about 20%;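 also: 0% = vehicle wells and 100% = reference agonist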
PPARg SRC3 ag – human PPARgamma SRC-3 recruitment agonism, confirmation; shares compounds with PPARg SRC-3 ag; biochemical PPARgamma-SRC-3 coactivator recruitment, agonist mode; activation, % at 8 µM; AID 1301; actives 29% (n = 790); in the data active = activation above about 24%;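 also: 0% = vehicle wells and 100% = reference agonist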
* marks the source's active call; other numbers are inactive results. Rule as the data show it, unless noted: active = activation above about 22%; inactive = the rest.

CN(C)c1ccc(/C=C/c2ccc3ccccc3[n+]2C)cc1 was read as PPARg SRC-3 ag 59*, SRC2 TRFRET art 2876*, SRC1 TRFRET art 3396*, PPARg SRC2 recr 94*, PPARg SRC1 recr 66*, SRC3 TRFRET art 2738*, PPARg SRC2 conf 41*, PPARg SRC1 ag 33* and PPARg SRC3 ag 31*.
COc1ccc(CNCC(=O)Nc2ccccc2-n2cccc2)cc1 was read as PPARg SRC-3 ag 2, SRC2 TRFRET art 1532, SRC1 TRFRET art 1793, PPARg SRC2 recr 3, PPARg SRC1 recr 4 and SRC3 TRFRET art 1566.
N/C(=N\OC(=O)COc1ccc(Br)cc1Cl)c1ccccn1 was read as PPARg SRC-3 ag 4, SRC2 TRFRET art 1664, SRC1 TRFRET art 1963, PPARg SRC2 recr 5, PPARg SRC1 recr 9 and SRC3 TRFRET art 1619.
`CCOC(=O)c1cc(-c2ccc(N)cc2)sc1N` gave PPARg SRC-3 ag 16, SRC2 TRFRET art 1795, PPARg SRC2 recr 28*, PPARg SRC1 recr 16, PPARg SRC2 conf 11, PPARg SRC1 ag 8 and PPARg SRC3 ag 6.
Screening CCn1c(=O)cc(SCC(=O)NCCCN2CCN(c3ccc(F)cc3)CC2)c2ccccc21 returned PPARg SRC-3 ag 101*, SRC2 TRFRET art 3656*, PPARg SRC2 recr 81*, PPARg SRC1 recr 87*, PPARg SRC2 conf 38*, PPARg SRC1 ag 23* and PPARg SRC3 ag 25*.
`COC(=O)c1sccc1NC(=O)Nc1ccc(Cl)c(Cl)c1` gave PPARg SRC-3 ag 14, SRC2 TRFRET art 1921, PPARg SRC2 recr 23*, PPARg SRC1 recr 19*, PPARg SRC2 conf 8, PPARg SRC1 ag 2 and PPARg SRC3 ag 4.
O=C1C=C(c2cccs2)CC(c2cccs2)C1n1cnc([N+](=O)[O-])c1 (stereo not drawn) was read as PPARg SRC-3 ag 26*, SRC2 TRFRET art 1790, PPARg SRC2 recr 20, PPARg SRC1 recr 12, PPARg SRC2 conf 18, PPARg SRC1 ag 20* and PPARg SRC3 ag 12.
CSc1ccc(/C=C(\C#N)C(=O)Nc2cccc(C)c2)cc1 was read as PPARg SRC-3 ag 4, SRC2 TRFRET art 1580, SRC1 TRFRET art 1810, PPARg SRC2 recr -6, PPARg SRC1 recr 8 and SRC3 TRFRET art 1761.
For COc1cccc(-c2cc3nc(-c4ccccc4)cc(N4CCC5(CC4)OCCO5)n3n2)c1 the results were PPARg SRC-3 ag 8, SRC2 TRFRET art 2317*, PPARg SRC2 recr 7 and PPARg SRC1 recr 9.
For O=c1c(O)c(-c2ccc(O)cc2O)oc2cc(O)cc(O)c12 the results were PPARg SRC-3 ag 9, SRC2 TRFRET art 1591, SRC1 TRFRET art 1969, PPARg SRC2 recr 7, PPARg SRC1 recr 23*, SRC3 TRFRET art 1822, PPARg SRC2 conf -5, PPARg SRC1 ag -5 and PPARg SRC3 ag 0.
Cn1c(=O)cc(SCC(=O)NCCCN2CCOCC2)c2ccc(Cl)cc21 was read as PPARg SRC-3 ag 83*, SRC2 TRFRET art 2615*, PPARg SRC2 recr 65*, PPARg SRC1 recr 60*, PPARg SRC2 conf 47*, PPARg SRC1 ag 31* and PPARg SRC3 ag 32*.
For COC(=O)Cn1c(=NC(=O)c2ccc([N+](=O)[O-])s2)sc2cc(Br)ccc21 the results were PPARg SRC-3 ag -5, SRC2 TRFRET art 1411, SRC1 TRFRET art 1795, PPARg SRC2 recr -10, PPARg SRC1 recr -1 and SRC3 TRFRET art 1496.
`CCOc1cccc2cc(C(=O)Nc3ccccc3-c3ccccc3)c(=O)oc12` gave PPARg SRC-3 ag 1, SRC2 TRFRET art 1460, SRC1 TRFRET art 1745, PPARg SRC2 recr -9, PPARg SRC1 recr -4 and SRC3 TRFRET art 1345.
`Cc1cccc(Cn2cc(SCC(=O)Nc3nccs3)c3ccccc32)c1` gave PPARg SRC-3 ag 5, SRC2 TRFRET art 1694, PPARg SRC2 recr 5 and PPARg SRC1 recr 2.
Screening CNC(=S)N1N=C(c2ccc(C)cc2)CC1c1ccc(OC)cc1 (stereo not drawn) returned PPARg SRC-3 ag 11, SRC2 TRFRET art 1903, PPARg SRC2 recr 11 and PPARg SRC1 recr 11.
CSc1nc(S(=O)(=O)c2ccc(C)cc2)c(Cl)s1 was read as PPARg SRC-3 ag 5, SRC2 TRFRET art 1566, SRC1 TRFRET art 1880, PPARg SRC2 recr 5, PPARg SRC1 recr 4 and SRC3 TRFRET art 1695.
Screening COc1cc(-c2nc(-c3ccc(Br)o3)no2)cc(OC)c1OC returned PPARg SRC-3 ag -6, SRC2 TRFRET art 1695, PPARg SRC2 recr 13 and PPARg SRC1 recr 10.
`CC(C)C(OC(=O)c1cc2occc2n1C)C(=O)NCc1ccc2c(c1)OCO2` (stereo not drawn) gave PPARg SRC-3 ag 31*, SRC2 TRFRET art 1600, SRC1 TRFRET art 1700, PPARg SRC2 recr 13, PPARg SRC1 recr 33*, SRC3 TRFRET art 1951, PPARg SRC2 conf 11, PPARg SRC1 ag 21* and PPARg SRC3 ag 20.
Screening CCOC(=O)N1CCC(NC(=O)CSc2cc(=O)n(C)c3ccccc23)CC1 returned PPARg SRC-3 ag 48*, SRC2 TRFRET art 2545*, PPARg SRC2 recr 49*, PPARg SRC1 recr 47*, PPARg SRC2 conf 40*, PPARg SRC1 ag 26* and PPARg SRC3 ag 25*.
`O=C(Nc1ccc2oc(-c3ccncc3)nc2c1)c1c(F)c(F)c(F)c(F)c1F` gave PPARg SRC-3 ag 9, SRC2 TRFRET art 1536, PPARg SRC2 recr -2 and PPARg SRC1 recr 48*.
`Cn1cc(Cl)c(-c2n[nH]c(=S)n2-c2ccccc2)n1` gave PPARg SRC-3 ag 21, SRC2 TRFRET art 2159*, SRC1 TRFRET art 2497*, PPARg SRC2 recr 35*, PPARg SRC1 recr 30*, SRC3 TRFRET art 2184*, PPARg SRC2 conf 27*, PPARg SRC1 ag 16 and PPARg SRC3 ag 18.
For O=c1[nH]n(-c2ccccn2)c(=O)c2ccccc12 the results were PPARg SRC-3 ag -6, SRC2 TRFRET art 1735, PPARg SRC2 recr -2 and PPARg SRC1 recr -1.
`CC(C)CN(CC(C)C)C(=O)Nc1cccc([N+](=O)[O-])c1` gave PPARg SRC-3 ag 1, SRC2 TRFRET art 1523, SRC1 TRFRET art 1705, PPARg SRC2 recr 3, PPARg SRC1 recr 7 and SRC3 TRFRET art 1460.
CCCNC(=O)CC(NS(=O)(=O)c1ccc(OC)cc1)c1ccco1 (stereo not drawn) was read as PPARg SRC-3 ag -4, SRC2 TRFRET art 1603, SRC1 TRFRET art 1846, PPARg SRC2 recr 3, PPARg SRC1 recr 3 and SRC3 TRFRET art 1867.
